The supplement of paper PMC8728848
The sample as a whole holds a higher share of the strongest signals than the screen did.

Experiments:
Assay in all cases: glycan array binding signal (z-score within array); higher = stronger binding
Details in all cases: glycan notation: IUPAC condensed, linker removed
Fuc(a1-2)Gal(b1-3)GlcNAc = target: Fuc(a1-2)Gal(b1-3)GlcNAc
Procedure, shortened: (§1)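 Arrays were curated from the Consortium for Functional Glycomics database, 3228 in total, and kept only where the protein sequence was available. Binding is expressed as a within-array Z-score. This score was averaged across arrays of the same protein sequence at different concentrations or buffers and across linkers, and negative values can be read as non-binding.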

[1] = target: Fuc(a1-2)Gal(b1-3)GlcNAc(b1-2)Man(a1-3)[Fuc(a1-2)Gal(b1-3)GlcNAc(b1-2)Man(a1-6)]Man(b1-4)GlcNAc(b1-4)GlcNAc
Procedure, shortened: as §1

[2] = target: Fuc(a1-2)Gal(b1-3)GlcNAc(b1-3)Gal(b1-4)Glc
Procedure, shortened: as §1

[3] = target: Fuc(a1-2)Gal(b1-3)GlcNAc(b1-3)[Gal(b1-4)GlcNAc(b1-6)]Gal(b1-4)Glc
Procedure, shortened: as §1

[4] = target: Fuc(a1-2)Gal(b1-3)GlcNAc(b1-3)[Neu5Ac(a2-6)Gal(b1-4)GlcNAc(b1-6)]Gal(b1-4)Glc
Procedure, shortened: as §1

[5] = target: Fuc(a1-2)Gal(b1-4)GlcNAc(b1-2)[Fuc(a1-2)Gal(b1-4)GlcNAc(b1-4)]Man(a1-3)[Fuc(a1-2)Gal(b1-4)GlcNAc(b1-2)Man(a1-6)]Man(b1-4)GlcNAc(b1-4)GlcNAc
Procedure, shortened: as §1

[6] = target: Fuc(a1-2)Gal(b1-4)GlcNAc(b1-3)Gal(b1-4)GlcNAc(b1-3)Gal(b1-4)GlcNAc
Procedure, shortened: as §1

[7] = target: Fuc(a1-2)[Gal(a1-3)]Gal(b1-3)GlcNAc
Procedure, shortened: as §1

[8] = target: Fuc(a1-2)[Gal(a1-3)]Gal(b1-3)GlcNAc(b1-6)GalNAc
Procedure, shortened: as §1

[9] = target: Fuc(a1-2)[GalNAc(a1-3)]Gal(b1-3)GlcNAc(b1-6)GalNAc
Procedure, shortened: as §1

[10] = target: Fuc(a1-2)[GalNAc(a1-3)]Gal(b1-4)[Fuc(a1-3)]GlcNAc(b1-3)GalNAc
Procedure, shortened: as §1

Gal(a1-4)Gal(b1-4)GlcNAc = target: Gal(a1-4)Gal(b1-4)GlcNAc
Procedure, shortened: as §1

[11] = target: Gal(b1-3)GlcNAc(a1-3)Gal(b1-4)GlcNAc
Procedure, shortened: as §1

[12] = target: Gal(b1-3)GlcNAc(b1-3)Gal(b1-4)GlcNAc(b1-3)Gal(b1-4)GlcNAc(b1-2)[Gal(b1-3)GlcNAc(b1-3)Gal(b1-4)GlcNAc(b1-3)Gal(b1-4)GlcNAc(b1-6)]Man(a1-6)[Gal(b1-3)GlcNAc(b1-3)Gal(b1-4)GlcNAc(b1-3)Gal(b1-4)GlcNAc(b1-2)Man(a1-3)]Man(b1-4)GlcNAc(b1-4)[Fuc(a1-6)]GlcNAc
Procedure, shortened: as §1

[13] = target: Gal(b1-3)GlcNAc(b1-3)Gal(b1-4)GlcNAc(b1-6)[Gal(b1-3)GlcNAc(b1-3)]Gal(b1-4)Glc
Procedure, shortened: as §1

[14] = target: Gal(b1-3)[Fuc(a1-4)]GlcNAc(b1-3)Gal(b1-4)GlcNAc
Procedure, shortened: as §1

[15] = target: Gal(b1-4)GlcNAc(b1-2)[Gal(b1-4)GlcNAc(b1-4)]Man(a1-3)[GlcNAc(b1-4)][Gal(b1-4)GlcNAc(b1-2)Man(a1-6)]Man(b1-4)GlcNAc(b1-4)GlcNAc
Procedure, shortened: as §1

[16] = target: Gal(b1-4)GlcNAc(b1-2)[Gal(b1-4)GlcNAc(b1-6)]Man(a1-6)[Gal(b1-4)GlcNAc(b1-2)Man(a1-3)]Man(b1-4)GlcNAc(b1-4)[Fuc(a1-6)]GlcNAc
Procedure, shortened: as §1

[17] = target: Gal(b1-4)GlcNAc(b1-3)Gal(b1-4)GlcNAc(b1-3)Gal(b1-4)GlcNAc
Procedure, shortened: as §1

[18] = target: Gal(b1-4)GlcNAc(b1-3)Gal(b1-4)GlcNAc(b1-3)Gal(b1-4)GlcNAc(b1-3)Gal(b1-4)GlcNAc(b1-3)Gal(b1-4)GlcNAc(b1-2)[Gal(b1-4)GlcNAc(b1-3)Gal(b1-4)GlcNAc(b1-3)Gal(b1-4)GlcNAc(b1-3)Gal(b1-4)GlcNAc(b1-3)Gal(b1-4)GlcNAc(b1-6)]Man(a1-6)[Gal(b1-4)GlcNAc(b1-3)Gal(b1-4)GlcNAc(b1-3)Gal(b1-4)GlcNAc(b1-3)Gal(b1-4)GlcNAc(b1-3)Gal(b1-4)GlcNAc(b1-2)Man(a1-3)]Man(b1-4)GlcNAc(b1-4)[Fuc(a1-6)]GlcNAc
Procedure, shortened: as §1

Gal3S(b1-3)GalNAc = target: Gal3S(b1-3)GalNAc
Procedure, shortened: as §1

[19] = target: GalNAc(a1-3)GalNAc(b1-3)Gal(a1-4)Gal(b1-4)Glc
Procedure, shortened: as §1

[20] = target: GlcA3S(b1-3)Gal(b1-4)GlcNAc(b1-3)Gal(b1-4)Glc
Procedure, shortened: as §1

[21] = target: GlcNAc(b1-2)[GlcNAc(b1-4)]Man(a1-3)[GlcNAc(b1-4)][GlcNAc(b1-2)Man(a1-6)]Man(b1-4)GlcNAc(b1-4)GlcNAc
Procedure, shortened: as §1

[22] = target: GlcNAc(b1-3)Gal(b1-4)GlcNAc(b1-3)Gal(b1-4)GlcNAc(b1-3)GalNAc
Procedure, shortened: as §1

[23] = target: GlcNAc(b1-3)[GlcNAc(b1-6)]GalNAc
Procedure, shortened: as §1

Kdn(a2-3)Gal(b1-4)Glc = target: Kdn(a2-3)Gal(b1-4)Glc
Procedure, shortened: as §1

Man(a1-2)Man(a1-3)Man = target: Man(a1-2)Man(a1-3)Man
Procedure, shortened: as §1

[24] = target: Man(a1-3)[Man(a1-6)]Man(a1-6)[Man(a1-3)]Man
Procedure, shortened: as §1

Man(b1-4)GlcNAc = target: Man(b1-4)GlcNAc
Procedure, shortened: as §1

B1: FliC (Pseudomonas aeruginosa), P72151 (protein)
chain: MALTVNTNIASLNTQRNLNASSNDLNTSLQRLTTGYRINSAKDDAAGLQISNRLSNQISGLNVATRNANDGISLAQTAEGALQQSTNILQRIRDLALQSANGSNSDADRAALQKEVAAQQAELTRISDTTTFGGRKLLDGSFGTTSFQVGSNAYETIDISLQNASASAIGSYQVGSNGAGTVASVAGTATASGIASGTVNLVGGGQVKNIAIAAGDSAKAIAEKMDGAIPNLSARARTVFTADVSGVTGGSLNFDVTVGSNTVSLAGVTSTQDLADQLNSNSSKLGITASINDKGVLTITSATGENVKFGAQTGTATAGQVAVKVQGSDGKFEAAAKNVVAAGTAATTTIVTGYVQLNSPTAYSVSGTGTQASQVFGNASAAQKSSVASVDISTADGAQNAIAVVDNALAAIDAQRADLGAVQNRFKNTIDNLTNISENATNARSRIKDTDFAAETAALSKNQVLQQAGTAILAQANQLPQAVLSLLR
- glycan array binding signal (z-score) (Fuc(a1-2)Gal(b1-3)GlcNAc): -0.166
- glycan array binding signal (z-score) [1]: -0.133
- glycan array binding signal (z-score) [2]: -0.154
- glycan array binding signal (z-score) [3]: -0.067
- glycan array binding signal (z-score) [4]: 2.82
- glycan array binding signal (z-score) [5]: -0.117
- glycan array binding signal (z-score) [6]: -0.151
- glycan array binding signal (z-score) [7]: -0.118
- glycan array binding signal (z-score) [8]: 0.094
- glycan array binding signal (z-score) [9]: 2.71
- glycan array binding signal (z-score) [10]: -0.134
- glycan array binding signal (z-score) (Gal(a1-4)Gal(b1-4)GlcNAc): 0.061
- glycan array binding signal (z-score) [11]: -0.119
- glycan array binding signal (z-score) [12]: 2.32
- glycan array binding signal (z-score) [13]: -0.165
- glycan array binding signal (z-score) [14]: -0.193
- glycan array binding signal (z-score) [15]: -0.178
- glycan array binding signal (z-score) [16]: 1.27
- glycan array binding signal (z-score) [17]: -0.189
- glycan array binding signal (z-score) [18]: 3.23
- glycan array binding signal (z-score) (Gal3S(b1-3)GalNAc): -0.09
- glycan array binding signal (z-score) [19]: -0.183
- glycan array binding signal (z-score) [20]: -0.191
- glycan array binding signal (z-score) [21]: 1.69
- glycan array binding signal (z-score) [22]: -0.143
- glycan array binding signal (z-score) [23]: -0.16
- glycan array binding signal (z-score) (Kdn(a2-3)Gal(b1-4)Glc): -0.115
- glycan array binding signal (z-score) (Man(a1-2)Man(a1-3)Man): -0.16
- glycan array binding signal (z-score) [24]: -0.152
- glycan array binding signal (z-score) (Man(b1-4)GlcNAc): -0.177
